The panel holds about 83,000 compounds, 20% with a hit somewhere; the sample as a whole holds those more often.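 For each line, cells grew in 96-well plates with the test compound present at a single concentration for 48 hours.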 Unmarked numbers belong to inactive results. Activity calls are given as the source filed them. Rule for the calls: active = growth percent below 10; inactive = the rest.
Experiments:
Experiment in all cases: NCI-60 one-dose screen, 48 h (100 = growth as untreated, 0 = no growth, -100 = all killed)
Settings in all cases: 10 µM unless noted
SK-MEL-2 melanoma = test system: SK-MEL-2 melanoma
EKVX NSCLC = test system: EKVX NSCLC
SN12C renal = test system: SN12C renal
UO-31 renal = test system: UO-31 renal
TK-10 renal = test system: TK-10 renal
ACHN renal = test system: ACHN renal
CAKI-1 renal = test system: CAKI-1 renal
A498 renal = test system: A498 renal
CCRF-CEM leukemia = test system: CCRF-CEM leukemia
MOLT-4 leukemia = test system: MOLT-4 leukemia

Row | Compound | growth (SK-MEL-2 melanoma) | growth (EKVX NSCLC) | growth (SN12C renal) | growth (UO-31 renal) | growth (TK-10 renal) | growth (ACHN renal) | growth (CAKI-1 renal) | growth (A498 renal) | growth (CCRF-CEM leukemia) | growth (MOLT-4 leukemia)
1 | c1cc2c(ccc3[nH]c(-c4ccc5[nH]ncc5c4)c4c(c32)CCCC4)n1 | 83.6% | 62.7% | 46% | 53.3% | 80.2% | 32.3% | 69.8% | 74.3% | 13.6% | –
2 | C1CCC([PH+](C2CCCCC2)C2CCCCC2[PH+](C2CCCCC2)C2CCCCC2)CC1.[Au].[CH-]1CCCCC1C1CCCC[N-]1 (stereo not drawn) | -56.6% (active) | -77.6% (active) | -47.3% (active) | -96.3% (active) | -58.7% (active) | -99.4% (active) | -88% (active) | -71.1% (active) | 2.23% (active) | –
3 | Cc1ccc(CNc2ccc3nc(CCC4CCCCC4)[nH]c3c2)cc1 | 58.8% | 53.4% | 45.7% | 23.8% | 54.8% | 47.8% | 35.8% | 57.5% | 39.9% | –
4 | N#Cc1ccc(O)c(C2=NCC(c3ccccc3)O2)c1 (stereo not drawn) | 50.6% | 37.1% | 41.7% | 20.1% | 52.2% | 40.5% | 8.26% (active) | 63.5% | 28.1% | –
5 | COc1cc(/C=C/C(=O)c2ccc(F)cc2)ccc1OCCCCOc1ccc(/C=C/C(=O)c2c(C)nc3ccccc3c2C)cc1OC | 50.5% | 133% | 115% | 86.8% | 114% | 95.8% | 80.6% | 113% | 80.5% | –
6 | COc1ccc2c(c1)CC[C@H](O)/C2=C/c1cc(OC)c(OC)c(OC)c1 | 43.5% | 38% | 37.6% | 34.3% | 66.6% | 26.4% | 30.5% | -9.18% (active) | 5.74% (active) | –
7 | O=C(CN1CCOCC1)Nc1nc(-c2cc3ccccc3oc2=O)cs1 | 114% | 99% | 101% | 70.6% | 154% | 93.1% | 82.4% | 102% | 103% | –
8 | O=C1/C(=C/c2ccc([N+](=O)[O-])cc2)COc2ccc(O)cc21 | 109% | 92.3% | 76.8% | 53.7% | 92.7% | 82.7% | 63.6% | 99.5% | 3.96% (active) | –
9 | Oc1c(I)cc(I)cc1CNCCN(Cc1ccccn1)Cc1ccccn1 | -52.4% (active) | -10.3% (active) | 16% | -89.4% (active) | -91.5% (active) | -84% (active) | -92.2% (active) | -88.2% (active) | -10.1% (active) | –
10 | NC(=O)c1cccc(-n2ccc3cc(NC(=O)c4ccc(N5CCOCC5)c(C(F)(F)F)c4)ccc32)n1 | 71% | 47.8% | 73.5% | 36.5% | 86.9% | 46.6% | 39.7% | 15.7% | 34.4% | –
11 | Cn1ccnc1C(=O)/C=C/c1ccc(C(=O)Nc2ccccc2O)cc1 | 78% | 56.5% | 12.6% | 33.3% | 107% | 10.5% | 26.8% | 55.7% | -9.45% (active) | 17%
12 | O=C(Nc1ccc(Oc2cccc(Cl)c2)c(Cl)c1)c1cnccn1 | 43.6% | 53.2% | 44.4% | 37.3% | 56.4% | 40% | 21.6% | 50.2% | 16.6% | –
13 | COc1cc(-c2cncn2-c2ccc(-c3nc4ccc(F)cc4s3)cc2)ccc1F | 37.7% | 95.8% | 94.7% | 71.9% | 92.1% | 3.23% (active) | 25.7% | 74.5% | 81.5% | –
14 | O=C(Nc1ccc(Oc2cccc(Cl)c2)c(Cl)c1)c1cccnc1 | 44.1% | 50.9% | 43.4% | 44.1% | 59.8% | 41.7% | 30.6% | -3.1% (active) | 17.5% | 37.4%
15 | CCOC(=O)NC(C)C | 114% | 105% | 100% | 81.5% | 115% | 100% | 98.2% | 117% | 110% | 82.9%
16 | C#COc1cccc(Nc2c(C#N)cnc3ncc(NC(=O)CCl)cc23)c1 | 12.4% [6.25 µM] | 52% [6.25 µM] | 17.3% [6.25 µM] | 41.1% [6.25 µM] | 26.8% [6.25 µM] | 32.4% [6.25 µM] | 36.1% [6.25 µM] | 56.7% [6.25 µM] | -25.3% [6.25 µM] (active) | -2.02% [6.25 µM] (active)
17 | Cc1ccc(C[P+](c2ccccc2)(c2ccccc2)c2ccccc2)cc1 | -4.59% (active) | 6.8% (active) | 4.76% (active) | 88.1% | 30.5% | 24.4% | 44.8% | 27.5% | 9.9% (active) | -31.4% (active)
18 | COc1ccc(-c2ccc(-c3ccc(C(=N)N)cc3)s2)cc1Cl | 101% | 68.3% | -69.1% (active) | -47.6% (active) | 111% | -98.7% (active) | -88.2% (active) | 90.3% | -41.3% (active) | -50.1% (active)
19 | OCCn1cc(-c2nc(-c3c[nH]c4ncccc34)cs2)c2ccccc21 | 98.6% | 32% | 80% | 37.8% | 82.5% | 69.3% | 73.7% | 34.7% | 84.8% | 71.2%
20 | COc1c(B(O)O)cccc1-c1nc2c(F)cc3[nH]ncc3c2c2c1CCCC2 | -6.26% (active) | 7.37% (active) | 15.8% | -1.82% (active) | 16.2% | 0.144% (active) | -28% (active) | -64.6% (active) | 13.9% | 7.73% (active)
21 | CS(=O)(=O)Nc1cc(-c2ccc3ncnc(Nc4ccc5c(cnn5Cc5ccc(F)cc5)c4)c3c2)cnc1Cl | 3.86% (active) | 62.5% | 35.6% | 46.5% | 38.3% | 70.6% | 25.7% | -23.2% (active) | 31.2% | 21.2%
22 | Cc1cccc(CNc2c3ccccc3nc3ccccc23)c1 | 38% | 44.5% | 26.1% | 14.7% | 38.4% | 15.8% | 17.7% | -2.22% (active) | 14.8% | 2.32% (active)
23 | Cn1c(I)c(C#CCO[Si](C)(C)C(C)(C)C)c(=O)[nH]c1=O | 69.2% | 105% | 114% | 25.3% | 92.7% | 99.7% | 103% | 94.5% | 5.42% (active) | -22.9% (active)
24 | O=c1[nH]c(-c2ccccc2)nc2sc3cc(O)ccc3c12 | 103% | 66.4% | 89.1% | 55.9% | 99.9% | 76.2% | 68.9% | 79.3% | 73.1% | 66.9%
25 | N#Cc1c(-c2ccc(Cl)cc2)c(C#N)c2c(C#N)c(N)nn2c1N | 93.1% | 68.3% | 87.8% | 67.1% | 83.8% | 87.7% | 71.6% | 78.2% | 73.9% | 79.4%
26 | COC(=O)C1Cc2ccccc2CN1C(=O)c1ccc2c(c1)Cc1ccccc1-2 (stereo not drawn) | 47.4% [50 µM] | 24.5% [50 µM] | 38.5% [50 µM] | 13.9% [50 µM] | 52.2% [50 µM] | 43.3% [50 µM] | 28.7% [50 µM] | 27.3% [50 µM] | 32.1% [50 µM] | 21.9% [50 µM]

— PubChem BioAssay (NCI)
